# Screening data deposited in PubChem BioAssay by National Center for Advancing Translational Sciences (NCATS).
# This is a sample that favours compounds with a hit; in the whole collection about 19% have one here.
# DT40 TDP1 no CPT: qHTS for Inhibitors of human tyrosyl-DNA phosphodiesterase 1 (TDP1): qHTS in cells in absence of CPT; Potency, µM (top dose mostly 46.2 µM), actives largely listed as inhibitors; DT40 Tdp1-/- hTDP1 cells, no CPT, ATP luminescence, 48 h; 420,000 tested, 15% active; note: nearly all actives have a fitted effect of over 55% in size
#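 Chicken DT40 Tdp1-/- cells complemented with human TDP1, screened without camptothecin (DMSO vehicle only), 400 cells/well. Compounds pin-transferred, cells incubated at 37 °C for at least 48 hr. Growth read as ATP-dependent luminescence (CellTiter-Glo, 30 min at RT).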
# KB-3-1 cytotox: kills parental KB-3-1 adenocarcinoma cells; Potency, µM (series often up to 46.1 µM), most hits filed as cytotoxic; 400,000 tested, 1.4% active; AID 1347075; KB-3-1 viability, CellTiter-Glo ATP luminescence, 72 h; note: nearly all actives have a fitted effect of over 60% in size
#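 Cells are dispensed, compounds pinned in, plates held at 37 °C for 72 h, then CellTiter-Glo is added and luminescence read after 10 minutes. Cell line: parental KB-3-1 in phenol-red-free DMEM, 10% FBS.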
# HT1080NT lethal: kills 2HG-producing HT-1080-NT fibrosarcoma cells. HT-1080-NT fibrosarcoma viability, CellTiter-Glo ATP luminescence, 48 h. Potency, µM (doses to about 46.1 µM), usual class: cytotoxic. 360,000 tested, 1.6% active. AID 686970;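 note: NT is the 2HG producing partner of a matched IDH1 knockdown line; nearly all actives have a fitted effect of over 55% in size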
#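 750 cells/well, RPMI + 5% FBS; 2 h settle, compound pin-transfer, 48 h at 37 degrees C. CellTiter-Glo 10 min RT, luminescence. Normalized to DMSO and media-only wells.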
# DT40 TDP1 CPT: growth inhibition of DT40 Tdp1-/-;hTDP1 cells with camptothecin (screen for TDP1 inhibitors); chicken DT40 Tdp1-/-;hTDP1 cells + 20 nM CPT, ATP luminescence, 48 h; Potency, µM (highest dose often 46.2 µM), most hits filed as inhibitors; 420,000 tested, 12% active; AID 686979; note: nearly all actives have a fitted effect of over 55% in size
#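 Chicken DT40 Tdp1-/- cells stably complemented with human TDP1 were seeded at 400 cells/well in medium containing 20 nM camptothecin, exposed to pin-transferred compounds, and grown at 37 °C for at least 48 hr. Viability was read as ATP luminescence.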
# KB-V1 cytotox: KB-V1 MDR subline cytotoxicity. 400,000 tested, 3.4% active. KB-V1 MDR cells viability, CellTiter-Glo, 72 h. AID 1347076. Potency, µM (series often up to 46.1 µM), hits mostly cytotoxic; note: nearly all actives have a fitted effect of over 60% in size
#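 KB-V1, DMEM (no phenol red) + 10% FBS; cpd pin-transferred, titration series; 72 h, 37 degrees C; CellTiter-Glo, luminescence. Data normalized, curve-fit.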
# HT1080 IDH1KD tx: kills HT-1080 cells with IDH1 knockdown | HT-1080 IDH1 knockdown viability, ATP luminescence, 48 h | Potency, µM (series often up to 46.1 µM), usual class: cytotoxic | 360,000 tested, 2% active
#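 CellTiter-Glo luminescence after 48 h compound exposure at 37 degrees C of IDH1-knockdown HT-1080 cells in 5% FBS RPMI. %Activity scaled between DMSO wells and cell-free media wells, with curves fitted and assigned curve classes.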
# Numbers stand for hits; - = inactive; ? = inconclusive; . = not tested or not shown; ! = not confirmed by another sample; [ ] = remark or other dose. Calls come from the whole dose curve; as a rule, active = well fitted curve in the direction sought with a large enough effect; inconclusive = small, poorly fitted or top-dose-only effect, or another doubt; inactive = no such curve, though single readings can be large; an effect the other way counts as inactive or inconclusive.
SMILES,DT40 TDP1 no CPT,KB-3-1 cytotox,HT1080NT lethal,DT40 TDP1 CPT,KB-V1 cytotox,HT1080 IDH1KD tx
CCN(c1ccccc1)c1nnc(NC(=O)Nc2cccc(Br)c2)s1,?,-,.,?,-,.
CCOC(=O)Cc1cc(=O)n(-c2nc3ccccc3s2)[nH]1,18µM,-,-,-,-,-
Cc1cc(=O)oc2ccc(OCC(=O)N(Cc3ccc(F)cc3)Cc3ccco3)cc12,?,?,-,23.1µM,?,?
CN(Cc1ccno1)Cc1cn(C)nc1-c1ccc(Oc2ccccc2)cc1,?,-,-,?,?,-
Cc1cc(C)c2c(C)c(C(=O)Nc3c(C)n(C)n(-c4ccccc4)c3=O)oc2c1,?,-,-,?,8.2µM,-
CCOc1ccccc1NC(=O)c1c(NCc2sccc2C)sc2c1CCC(C)C2 (stereo not drawn),6.51µM,.,.,6.51µM,.,.
COc1ccc(NC(=O)CSc2nc(C(C)C)nc3c2c(=O)n(C)c(=O)n3C)c(OC)c1,-,-,-,-,-,-
Cc1ccc(S(=O)(=O)N2[C@@H](c3ccc(Cl)cc3)C(C(=O)O)=C[C@H]2C(C)(C)C)cc1,-,-,-,-,-,-
Cc1cc(Br)cn2c(Cc3cccc(Cl)c3)c(-c3ccco3)nc12,20.6µM,?,?,?,-,?
BrC(=C\c1ccccc1)/C=N/Nc1nc2ccccc2[nH]1,?,-,-,18.4µM,?,?
O=[N+]([O-])c1nn(-c2ccc3c(c2)OCCO3)n(O)c1=NCCC1=CCCCC1,-,-,-,-,?,-
CC(C)CSC1=NSC2=NC(=O)/C(=C\c3cccs3)C(=N)N12,20.6µM,?,-,?,?,-
Cc1cccc(Cn2c(SCC(=O)Nc3ccccc3)nc3c2c(=O)[nH]c(=O)n3C)c1,21µM,?,-,?,-,-
CC(C)(C)C(=O)CSc1nc2ccsc2c(=O)n1Cc1ccccc1Cl,14.6µM,.,.,20.6µM,.,.
C/C(=N\NC(N)=O)c1ccc(Cl)s1,-,-,-,-,?,-
Cc1ccccc1NC(=O)c1cc(S(=O)(=O)N2CCOCC2)cn1C,-,-,-,-,-,-
COCCN(C)C(=O)c1cnn(-c2nccc(-c3cc(OC)ccc3OC)n2)c1C,-,.,.,-[9.04 µM],.,.
CCc1ccc(S(=O)(=O)N(C(=O)Oc2ccccc2)c2ccc3oc(C)c(C(=O)OC)c3c2)cc1,2.91µM,.,.,3.66µM,.,.
CCN(CC)S(=O)(=O)c1ccc(Cl)c(NC(=O)c2ccccc2C)c1,23µM,-,-,?,?,-
COc1ccc(NC(=O)c2cncc(Br)c2)cc1S(=O)(=O)N1CCCCC1,20.6µM,-,-,?,-,-
O=C(Nc1ccc(CN2CCCCC2)cc1)Nc1ccccc1Cl,?,-,-,?,-,-
OCCN(CCO)c1nc(N2CCCCC2)c2nc(N(CCO)CCO)nc(N3CCCCC3)c2n1,15µM!,.,?,4.6µM,.,-
CC(=O)/C(=N\Nc1ccccc1)Sc1cccc2cccnc12,-,-,-,-,-,-
N#C/C(=C\c1ccc(O)c(O)c1)C(=O)NCCc1ccccc1,?,-,-,?,?,-
CC(C)C[C@H]1CNC(=O)C(=O)N1C[C@H]1CCCN1C[C@H](CC(C)C)N1C[C@H](CC(C)C)N(CCc2ccccc2)C(=O)C1=O,?,?,-,?,-,-
SMILES,DT40 TDP1 no CPT,KB-3-1 cytotox,HT1080NT lethal,DT40 TDP1 CPT,KB-V1 cytotox,HT1080 IDH1KD tx
NS(=O)(=O)c1ccc(CCNC(=O)CSc2ncnc3ccccc23)cc1,-,-,-,-,-,-
CC(NC(=O)c1ccco1)c1nnc2n1CCN(Cc1ccc(Cl)cc1)CC2 (stereo not drawn),-,.,.,-[9.04 µM],.,.
O=c1cc(O)c2sc(Nc3cccc(C(F)(F)F)c3)nc2[nH]1,7.3µM,-,-,12µM,-,-
CC(C)(C)N=C1NN=C(c2ccc(Cl)cc2)CS1,18.4µM,?,-,?,-,-
CN1CC(=O)N(CC(=O)Nc2ccc3c(c2)CCC3)C1=O,-,-,-,-,-,-
CCc1nnc(NC(=O)C2CCN(C(=O)c3ccco3)CC2)s1,-,-,-,-,-,-
O=C(CSc1nc2ccc([N+](=O)[O-])cc2[nH]1)NC1CCCCCC1,?,?,?,-,13µM,?
CC(C)(C)c1ccc(S(=O)(=O)Nc2cccc(C3OCCCO3)c2)cc1,15µM,-,-,15µM,15µM,-
